In PubChem BioAssay (Tox21):
Values joined by “and” are separate entries in the source; they are usually repeats but may differ in a detail not shown here. Equal entries are not always repeated. Records with an inconclusive call do not appear. Where a call stands in place of a potency, no number is given. More than one record can exist for a structure, and the calls need not agree. Active and inactive are the calls of the source. Calls come from the whole dose curve; as a rule, active = well fitted activation curve with a large enough effect in the repeat runs; inconclusive = weak or mixed curves; inactive = no such curve, though single readings can be large or run the other way.

target: Aryl hydrocarbon receptor (Homo sapiens) (UniProt P35869); assay: qHTS assay to identify small molecule that activate the aryl hydrocarbon receptor (AhR) signaling pathway (AID 743085); details: HepG2 AhR-luc (HG2L7.5c1), luciferase, 24 h; series mostly up to 70.3 µM; note: nearly all actives have a fitted effect of over 15% in size;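 for activation: HG2L7.5c1 human HepG2 liver cells with stably integrated DRE-driven firefly reporter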
Sequence (P35869 whole entry, looked up): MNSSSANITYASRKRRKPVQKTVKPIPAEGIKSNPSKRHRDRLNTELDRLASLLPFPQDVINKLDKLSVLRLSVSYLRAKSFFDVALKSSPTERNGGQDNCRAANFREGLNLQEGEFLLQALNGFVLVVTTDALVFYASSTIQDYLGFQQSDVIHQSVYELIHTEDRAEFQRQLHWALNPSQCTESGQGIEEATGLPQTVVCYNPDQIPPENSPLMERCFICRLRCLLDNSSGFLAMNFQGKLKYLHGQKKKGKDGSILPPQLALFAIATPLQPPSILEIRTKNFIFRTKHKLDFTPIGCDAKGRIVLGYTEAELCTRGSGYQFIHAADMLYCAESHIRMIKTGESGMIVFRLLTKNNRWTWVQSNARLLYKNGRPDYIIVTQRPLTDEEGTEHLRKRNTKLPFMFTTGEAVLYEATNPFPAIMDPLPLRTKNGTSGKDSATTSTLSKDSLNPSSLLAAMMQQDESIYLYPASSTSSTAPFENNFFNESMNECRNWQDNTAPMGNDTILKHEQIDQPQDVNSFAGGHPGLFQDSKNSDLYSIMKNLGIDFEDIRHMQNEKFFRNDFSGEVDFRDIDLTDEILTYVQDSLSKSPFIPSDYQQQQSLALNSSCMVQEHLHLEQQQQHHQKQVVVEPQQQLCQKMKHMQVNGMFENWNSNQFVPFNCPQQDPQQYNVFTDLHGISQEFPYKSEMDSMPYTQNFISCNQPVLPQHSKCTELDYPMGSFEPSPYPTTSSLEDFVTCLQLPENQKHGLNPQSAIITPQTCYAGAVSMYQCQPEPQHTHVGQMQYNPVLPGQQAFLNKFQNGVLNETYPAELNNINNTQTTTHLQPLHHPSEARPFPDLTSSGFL
Description: U.S. Tox21 Program National Center for Advancing Translational Sciences [NCATS] NIH Chemical Genomics Center [NCGC] U.S. Environmental Protection Agency [EPA] National Institutes of Environmental Health Sciences [NIEHS] National Toxicology Program [NTP] U.S. Food and Drug Administration [FDA] Tox21 Assay overview: The Aryl hydrocarbon Receptor (AhR), a member of the family of basic helix-loop-helix transcription factors, is crucial to adaptive responses to environmental changes. AhR mediates cellular responses to environmental pollutants such as aromatic hydrocarbons through induction of phase I and II enzymes but also interacts with other nuclear receptor signaling pathways. A cell based HepG2-AhR-luc assay (HG2L7.5c1 cell line, developed by Dr. Michael S. Denison, University of California at Davis, was used to assess the activation of AhR. HepG2 (human hepatocellular carcinoma) cells were stably transfected with an Ah receptor-responsive firefly luciferase reporter gene plasmid containing 20 dioxin responsive elements and luciferase reporter gene. Increased luciferase activity can be used to identify the compounds that induce AhR activation.
Tox21 Assay Protocol Summary: 4000 cells in 5 uL/well were dispensed into white wall/solid bottom 1536-well plates using a Multidrop Combi (Thermo Fisher Scientific Inc., Waltham, MA) dispenser. After the assay plates were incubated at 37C for 5 h, 23 nL of compound or DMSO vehicle was transferred to the assay plates by a pintool station (Kalypsys, San Diego, CA). The plates were incubated at 37C for 24 hr. After 1 ul/well of CellTiter-Fluor reagent (Promega, Madison, WI) was added into the assay plates using a Flying Reagent Dispenser (FRD) (Aurora Discovery, CA), the assay plates were incubated at 37C for 30 min. The fluorescence intensity in the plates was measured using a ViewLux plate reader (PerkinElmer, Shelton, CT), followed by the addition of 4 uL of ONE-Glo Luciferase Assay reagent (Promega) using an FRD (Aurora Discovery). After the assay plates were incubated at room temperature for 30 min, luminescence intensity was measured using a ViewLux plate reader (Perkin Elmer).
Potency is the fitted concentration of half-maximal effect.

Row | Compound | Potency
1 | COc1ccc(N)c(OC)c1 | inactive
2 | CC(C)(C)NC[C@H](O)COc1nsnc1N1CCOCC1 | inactive
3 | CC(COCC(C)OC(=O)c1ccccc1)OC(=O)c1ccccc1 (stereo not given) | inactive
4 | COc1ccccc1[N+](=O)[O-] | inactive
5 | OC1CCCCC1 | inactive
6 | Cc1cc(C)c(O)c(C)c1 | inactive
7 | CC(C=O)Cc1ccc(C(C)(C)C)cc1 (stereo not given) | inactive
8 | O=C(c1ccccc1)c1ccc(O)c(O)c1O | inactive
9 | Nc1cccc(N)n1 | 52.6 µM (active) and 61.1 µM (active)
10 | CCOC(=O)c1ccc(O)cc1 | inactive
11 | CC(=O)Nc1ccc(CC(=O)O)cc1 | inactive
12 | O=[N+]([O-])c1cc(C(F)(F)F)ccc1Cl | inactive
13 | C[Si](C)(C)N[Si](C)(C)C | inactive
14 | CCc1cccc(CC)c1N | inactive
15 | CCCCC(=O)O | inactive
16 | C1CCCNCC1 | inactive
17 | COC(=O)OC | inactive
18 | COc1c(Cl)ccc(Cl)c1C(=O)O | inactive
19 | CC(C)c1ccc(C(C)C)cc1 | inactive
20 | CC(=O)OC[C@H]1O[C@@](COC(C)=O)(O[C@H]2O[C@H](COC(C)=O)[C@@H](OC(C)=O)[C@H](OC(C)=O)[C@H]2OC(C)=O)[C@@H](OC(C)=O)[C@@H]1OC(C)=O | inactive

Row | Compound | Potency
21 | NC(=O)c1ncn([C@@H]2O[C@H](CO)[C@@H](O)[C@H]2O)n1 | inactive
22 | CC(C)(CO)CO | inactive
23 | Nc1cccc(C(F)(F)F)c1 | inactive
24 | Cc1ccc(C)c(S(=O)(=O)O)c1 | inactive
25 | NC(=O)NC(N)=O | inactive
26 | Cc1cccc(C)c1[N+](=O)[O-] | inactive
27 | CC(=O)OCc1ccc2c(c1)OCO2 | inactive
28 | O=C1O[C@H]([C@H](O)CO)C(O)=C1O | inactive
29 | COc1cc(NC(=O)CC(C)=O)c(OC)cc1Cl | 24.4 µM (active) and 686 nM (active)
30 | c1cnc2c(c1)ccc1cccnc12 | 55 µM (active) and 54.5 µM (active) and inactive
31 | CCCCCNCCCCC | inactive
32 | O=c1n(CCCN2CCN(c3cccc(Cl)c3)CC2)nc2ccccn12 | inactive
33 | CCCOCC(C)O (stereo not given) | inactive
34 | OCC(CO)(CO)CO | inactive
35 | CCCCCCCCC(=O)O | inactive
36 | CCn1cc(C(=O)O)c(=O)c2cc3c(cc21)OCO3 | inactive
37 | O=C(O)C1=NN(c2ccc(S(=O)(=O)O)cc2)C(=O)C1 | inactive
38 | C[n+]1ccn(CCO)c1 | inactive
39 | CCCCCCCC(=O)O | inactive
40 | CC1(C)[C@@H](O[C@H]2O[C@H](C(=O)O)[C@@H](O)[C@H](O)[C@H]2O[C@@H]2O[C@H](C(=O)O)[C@@H](O)[C@H](O)[C@H]2O)CC[C@]2(C)[C@H]3C(=O)C=C4[C@@H]5C[C@@](C)(C(=O)O)CC[C@]5(C)CC[C@@]4(C)[C@]3(C)CC[C@@H]12 | inactive
